Here are results for 68 molecules from PubChem BioAssay AID588342 (National Center for Advancing Translational Sciences (NCATS), 2011).

The whole screen tested about 360,000 compounds, of which about 25,000 (6.9%) were called active. Roughly 9% stayed inconclusive and do not appear here. What follows is part of a selection rich in actives, with near analogues and random picks from the rest. Unmarked numbers belong to inactive results. The call rests on the fitted dose curve; in most records, active means well fitted inhibition curve with a large enough effect; inconclusive means small, poorly fitted or top-dose-only effect; inactive means flat fitted curve, though single readings scatter.
Potency means the concentration at half of the fitted maximal effect.

Chain of Luciferin 4-monooxygenase (Photinus pyralis) (P08659 whole entry, looked up): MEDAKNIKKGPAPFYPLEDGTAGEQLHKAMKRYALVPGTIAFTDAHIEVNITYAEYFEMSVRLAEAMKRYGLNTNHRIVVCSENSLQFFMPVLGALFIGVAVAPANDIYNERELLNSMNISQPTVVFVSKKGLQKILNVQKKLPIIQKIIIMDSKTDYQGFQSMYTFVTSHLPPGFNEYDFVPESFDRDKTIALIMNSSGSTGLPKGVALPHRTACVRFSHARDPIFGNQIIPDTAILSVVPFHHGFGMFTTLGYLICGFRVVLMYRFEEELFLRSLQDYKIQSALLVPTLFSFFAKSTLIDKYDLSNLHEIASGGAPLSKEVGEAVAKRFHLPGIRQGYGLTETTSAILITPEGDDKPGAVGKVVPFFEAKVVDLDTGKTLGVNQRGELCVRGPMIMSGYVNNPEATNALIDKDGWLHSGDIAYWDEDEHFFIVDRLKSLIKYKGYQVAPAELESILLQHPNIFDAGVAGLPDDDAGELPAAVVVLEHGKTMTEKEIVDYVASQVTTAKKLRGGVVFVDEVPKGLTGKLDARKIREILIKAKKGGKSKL

The target of this assay is Luciferin 4-monooxygenase (Photinus pyralis) (UniProt P08659). Nature of the assay: qHTS profiling assay for firefly luciferase inhibitor/activator using purifed enzyme and Km concentrations of substrates (counterscreen for miR-21 project). Further: nearly all actives have a fitted effect of over 55% in size.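 On activity change, negative = inhibition: plate controls were vehicle for no effect and reference inhibitor for full effect.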 As to conditions: purified FLuc, luminescence inhibition; series mostly up to 57.5 µM; activity change, negative = inhibition: at the top concentration. In short, it runs like this:
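Biochemical qHTS of compounds, final roughly 60 µM downward over six points, against 10 nM purified firefly luciferase using Km concentrations of substrates (10 uM D-luciferin, 10 uM ATP) in Tris acetate pH 7.5 buffer; luminescence output.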
A general note: qHTS replaces the single test concentration by a dilution series.
As to `O=C(CCS(=O)(=O)c1cc(Br)cc2c1N(C(=O)C1CC1)CC2)Nc1ccc(Br)cc1F`, the “activity change, negative = inhibition” value is -7.11%.

In the case of `Cc1ccccc1OCC(=O)Nc1ccc2c(c1)ncn2C`, the Potency is 21.3 µM (active).

Take `O=C1N(Cc2ccc3c(c2)OCO3)c2ccccc2C1(O)c1c[nH]c2ccccc12` (stereo not drawn): the “activity change, negative = inhibition” value is 3.13%.

Turning to `COc1ccc(NC(C(=O)Nc2cccc(C(C)=O)c2)c2ccccc2)cc1` (stereo not drawn), the “activity change, negative = inhibition” value is -17.4%.

Consider `CN(C)C(=O)COC(=O)c1cccc(S(=O)(=O)N2CC3(C)CC2CC(C)(C)C3)c1` (stereo not drawn), for which the “activity change, negative = inhibition” value was 2.76%.

Consider `O=C(Cc1ccsc1)N1CCN(S(=O)(=O)c2cc(C(F)(F)F)cc(C(F)(F)F)c2)CC1`, for which the “activity change, negative = inhibition” value was 0.221%.

As to `NC(=O)Cc1ccc2c(c1)[nH]c1ccccc12`, the “activity change, negative = inhibition” value is -0.852%.

With `Cc1ccc(S(=O)(=O)N2CCC(C(=O)Nc3cc(C)ccc3C)CC2)cc1`, the “activity change, negative = inhibition” value was -1.47%.

For `COc1ccc(-n2cnnc2SCC(=O)Nc2cccc([N+](=O)[O-])c2)cc1`, the “activity change, negative = inhibition” value was -0.116%.

As for `CSC1=N/C(=C\C=C\c2cccs2)C(=O)S1`, the Potency was 16.9 µM (active).

Take `O=C(CSc1nnc(-c2ccncc2)o1)NCc1ccc(Cl)cc1`: the “activity change, negative = inhibition” value was 3.75%.

As for `O=C(Cc1ccc(Cl)cc1)Nc1ccc2nn(-c3ccc(Cl)cc3)nc2c1`, the “activity change, negative = inhibition” value is -0.963%.

Regarding `c1ccc(-c2ccc(OCCN3CCOCC3)cc2)cc1`, the Potency was 16.9 µM (active).

For the molecule `COc1ccc(-c2[nH]nc(-c3ccccc3)c2-c2nc3ccccc3[nH]2)cc1`, the “activity change, negative = inhibition” value is -0.473%.

In the case of `O=C(N/N=C/c1ccc(Cl)c(Cl)c1)c1ccc2nc[nH]c2c1`, the Potency was 13.5 µM (active).

Turning to `O=c1c2cc(-c3ccccc3)sc2nc2n1N=C(c1cccs1)CS2`, the Potency was 0.601 µM (active).

In the case of `c1ccc2c(NC3C4CC5CC(C4)CC3C5)nc(N3CCOCC3)nc2c1` (stereo not drawn), the “activity change, negative = inhibition” value was 0.91%.

For `COC(=O)c1cc(NC(=O)C2C3C=CC(C3)C2C(=O)O)cc(C(=O)OC)c1` (stereo not drawn), the “activity change, negative = inhibition” value was 2.36%.

Take `Cc1cccc(NC(=O)NC(=S)NC(=O)c2ccccc2)c1`: the Potency was 19 µM (active).

For `COc1ccc(Cn2ccn(CC(=O)Nc3cc(C)ccc3C)c(=O)c2=O)cc1`, the “activity change, negative = inhibition” value is 0.418%.

As to `O=C(CSc1oc(-c2ccccc2)nc1S(=O)(=O)c1ccc(Br)cc1)NC1CCCCC1`, the “activity change, negative = inhibition” value is -1.57%.

For the molecule `Cc1nnc(N2CCC(C(=O)Nc3ccc(F)cc3)CC2)c2nn(-c3ccc(Cl)cc3)c(C)c12`, the “activity change, negative = inhibition” value was 0.139%.

As to `COc1ccc2oc(=O)c(C(=O)N3CCCc4ccccc43)cc2c1`, the “activity change, negative = inhibition” value was 3.4%.

On to `CN(C(=O)CSc1nnc(-c2ccc3c(c2)OCO3)o1)C1CCS(=O)(=O)C1` (stereo not drawn), for which the “activity change, negative = inhibition” value was -0.842%.

In the case of `S=C(NNC(=S)NC1CC2C=CC1C2)NC1CC2C=CC1C2` (stereo not drawn), the “activity change, negative = inhibition” value was 0.443%.

For `Cc1nc2ccc(C(=O)N3CCSCC3)cc2s1`, the “activity change, negative = inhibition” value was -1.24%.

`CCc1nnc2c3ccccc3nc(N3CCN(c4ccc(C)cc4C)CC3)n12`: the “activity change, negative = inhibition” value was -1.42%.

Turning to `O=C(Nc1ccc2c(c1)CCC2)c1cccc(S(=O)(=O)N2CCN(c3ccc(F)cc3)CC2)c1`, the “activity change, negative = inhibition” value was 8.68%.

With `CCCCNC(=O)c1ccc2c(c1)NC(=O)C(C(C)C)N2` (stereo not drawn), the “activity change, negative = inhibition” value was -6.51%.

Take `O=C(Nc1ccccc1)c1ccc2c(c1)OCCCO2`: the Potency is 1.2 µM (active).

Regarding `COc1ccc(NC(=O)CCCNC(=O)Cn2cnc3sc4c(c3c2=O)CCCC4)cc1OC`, the “activity change, negative = inhibition” value was 1.63%.

Take `Cc1cc(C)cc(NC(=O)CSc2oc(-c3ccccc3)nc2S(=O)(=O)c2ccc(Cl)cc2)c1`: the “activity change, negative = inhibition” value was -3.79%.

Turning to `CN(CC(=O)Nc1ccc(F)c(F)c1F)C(=O)Cn1cnc2c1c(=O)n(C)c(=O)n2C`, the “activity change, negative = inhibition” value was 2%.

As to `NS(=O)(=O)c1ccc(NC(=O)COc2ccc(S(=O)(=O)NC3CCCCC3)cc2)cc1`, the “activity change, negative = inhibition” value is -1.09%.

For `CCC(=O)c1c[nH]c(C(=O)NCC2CCCO2)c1` (stereo not drawn), the “activity change, negative = inhibition” value is -1.61%.

As for `Cc1ccc(NC(=O)CCC(=O)N2CCC(c3ccccc3)=N2)cc1S(=O)(=O)N1CCCCC1`, the “activity change, negative = inhibition” value is 1.57%.

Consider `COC(=O)c1ccccc1NC(=O)c1cnn(-c2ccc(F)cc2)c1-n1cccc1`, for which the “activity change, negative = inhibition” value was -3.25%.

As to `C=CCn1c(SCC(=O)Nc2ccc(NC(C)=O)cc2)nc2sc(C)c(C)c2c1=O`, the “activity change, negative = inhibition” value was 4.96%.

Regarding `Cc1ccccc1Nc1nc(N)nc(CSc2nnc3ccccn23)n1`, the “activity change, negative = inhibition” value is -15.6%.

In the case of `O=S(=O)(NCCCCCCNS(=O)(=O)c1c(F)cccc1F)c1ccc2c(c1)OCCO2`, the “activity change, negative = inhibition” value is 4.33%.

As to `Cc1cccc(-n2cnc(C(=O)NNC(=S)Nc3ccccc3)c2)n1`, the “activity change, negative = inhibition” value was -17.5%.

For the molecule `Cc1ccc(C)c(C(=O)COC(=O)Cn2[nH]c(=O)c3ccccc3c2=O)c1`, the “activity change, negative = inhibition” value was 0.823%.

On to `CCOc1cc(CN2CCN(C(=O)CC(C)C)CC2)ccc1OC`, for which the “activity change, negative = inhibition” value was -0.351%.

Turning to `CCN1CCN(c2ncc3c(n2)CC(c2ccccc2O)CC3=O)CC1` (stereo not drawn), the “activity change, negative = inhibition” value is 2.06%.

Regarding `CCN(CC(=O)Nc1ccc(OC)cc1)C(=O)c1ccc(=O)n(Cc2ccccc2)n1`, the “activity change, negative = inhibition” value is 0.092%.

In the case of `COc1ccc(CC(=O)Nc2ccc(-c3nc4ccccc4s3)c(C)c2)cc1`, the “activity change, negative = inhibition” value was -10.8%.

Consider `COc1cccc(CNC(=O)C2CCN(S(=O)(=O)c3ccc4c(ccn4C)c3)CC2)c1`, for which the “activity change, negative = inhibition” value was -8.5%.

As for `O=C1N(Cc2ccccc2)c2ccc(Cl)cc2C1(O)c1c[nH]c2ccccc12` (stereo not drawn), the “activity change, negative = inhibition” value was -10.9%.

Consider `CCCCn1c(N)c(N(CCOC)C(=O)c2cccc(S(=O)(=O)N(C)c3ccccc3)c2)c(=O)[nH]c1=O`, for which the “activity change, negative = inhibition” value is -6.07%.

Consider `CCOC(=O)C1=C(c2ccccc2)O/C(=C(/C(=O)OC)C(F)(F)F)S1`, for which the “activity change, negative = inhibition” value was 0.0843%.

In the case of `Cc1ccc(N(NC(=O)C(C)(C)O)C(=O)c2ccccc2)cc1C`, the “activity change, negative = inhibition” value was 6.23%.

As for `O=C(Nc1cccc(NC(=O)c2ccco2)c1)c1cnccn1`, the “activity change, negative = inhibition” value was -19.7%.

Consider `CN(C(=O)c1ccccn1)c1nnc(-c2ccccn2)s1`, for which the Potency is 3.38 µM (active).

Regarding `Cc1ccc(C)c(NC(=O)C(c2ccccc2)N2CCN(CC(=O)NC3CC3)CC2)c1` (stereo not drawn), the “activity change, negative = inhibition” value was 5.73%.

`NS(=O)(=O)c1ccccc1NC(=O)c1c(O)c2ccccc2[nH]c1=O`: the Potency was 9.53 µM (active).

Turning to `COc1cccc(/C=C/C(=O)Nc2ccc3c(c2)OCCO3)c1`, the Potency is 0.757 µM (active).

As for `Cc1c(Br)c([N+](=O)[O-])nn1CC(=O)N1CCN(Cc2ccccc2)CC1`, the Potency was 13.5 µM (active).

As for `COc1ccc(NC(=O)CN2C(=O)CSC2=O)cc1`, the “activity change, negative = inhibition” value was -17.3%.

On to `COc1ccc(CC(=O)Nc2sc(Cc3ccccc3)c(C)c2C(N)=O)cc1`, for which the “activity change, negative = inhibition” value was 3.91%.

On to `Cc1nc2ccc(C(=O)N3CCN(c4ccccc4)CC3)cc2s1`, for which the “activity change, negative = inhibition” value was 0.986%.

In the case of `Cc1ccc(-c2csc(NC(=O)c3cccs3)n2)cc1`, the Potency was 10.7 µM (active).

Turning to `Cc1onc(-c2ccccc2Cl)c1C(=O)OCc1nnc(-c2ccccc2)o1`, the “activity change, negative = inhibition” value is 10.8%.

Turning to `Cc1ccc(NC(=O)c2oc3ccc(S(=O)(=O)N4CCCCC4)cc3c2C)cc1Cl`, the “activity change, negative = inhibition” value is -0.833%.

Consider `CCOC(=O)c1c(CNCc2ccccc2F)c2sc(C)cc2n1C`, for which the “activity change, negative = inhibition” value was -1.74%.

`O=C(NCC(c1cccs1)N1CCOCC1)c1cc(-c2ccccn2)nc2ccccc12` (stereo not drawn): the “activity change, negative = inhibition” value is -10.4%.

Turning to `CC1CN(C(=S)Nc2ccc(Br)cc2Cl)CC(C)O1` (stereo not drawn), the “activity change, negative = inhibition” value is -1.05%.

Consider `Cc1nc(NC(=O)c2cccc(Cl)c2)sc1-c1csc(Nc2cccc(Cl)c2)n1`, for which the “activity change, negative = inhibition” value is -19.1%.

Take `O=C(NCCc1csc(-c2ccccc2)n1)c1ccccc1F`: the Potency was 26.9 µM (active).
